# Data: ChEMBL document CHEMBL4513146, “CO-ADD screening of Karazin Kharkiv National University (Ukraine) compounds”
# Results with a measured potency or affinity are listed apart.
# What was measured:
# Staphylococcus aureus = conditions: Concentration 32 ug.mL-1;; ASSAY_TEST Inhibition of Bacterial Growth; detection method Absorption (OD600); MEDIA CAMHB; plate type 384well; NBS; CORNING #3640; time 18 hr
# Escherichia coli = conditions: Concentration 32 ug.mL-1;; ASSAY_TEST Inhibition of Bacterial Growth; detection method Absorption (OD600); MEDIA CAMHB; plate type 384well; NBS; CORNING #3640; time 18 hr
SMILES,Inhibition (Staphylococcus aureus) [%],Inhibition (Escherichia coli) [%]
CCc1ccc(N(Cc2cccc(Cl)c2)S(=O)(=O)c2cccn3c(C)nnc23)cc1,10.13,-1.93
Cn1c(=O)c2ccc(C(=O)NC3CCCC3)cc2n2c(SCC(=O)Nc3cc(F)ccc3F)nnc12,8.34,-3.62
Cc1ccc(C)c(C(=O)CSc2nnc3c(=O)n(-c4ccc(F)c(F)c4)ccn23)c1,18.46,1.4
Cc1ccccc1CN(c1ccc(C(C)C)cc1)S(=O)(=O)c1cccn2cnnc12,17.72,2.74
COc1ccc(-c2cc3c4nnc(SCC(=O)NCc5ccc(C)cc5)n4ccn3n2)cc1,-10.11,0.51
COc1ccc(NC(=O)Cn2nc3cc(C)nc(Nc4ccc(F)cc4)n3c2=O)cc1F,9.09,-0.97
COc1cccc(-n2ccn3c(SCC(=O)NCc4ccc(Cl)cc4)nnc3c2=O)c1,10.06,-3.71
CC(=O)c1ccc(NC(=O)Cn2nc3c4cc(-c5ccc(Cl)cc5)nn4ccn3c2=O)cc1,8.4,0.52
Cc1nnc2ccc(S(=O)(=O)N(Cc3ccccc3F)c3cccc(Cl)c3)cn12,2.13,-7.6
O=c1n(Cc2nc(-c3ccc(Cl)cc3)no2)nc2ccc(-c3ccccc3)nn12,1,-5.36
COc1ccc(-c2cc3c4nnc(SCC(=O)Nc5ccccc5C(F)(F)F)n4ccn3n2)cc1,-10.53,1.87
Cc1nnc2c(S(=O)(=O)N(Cc3ccccc3F)c3ccc(C(C)C)cc3)cccn12,11.33,-2.7
COc1cccc(NC(=O)Cn2nc3c(N4CCCC4)nccn3c2=O)c1,-2.28,-3.58
CCOC(=O)c1ccccc1NC(=O)Cn1nc2c(Oc3ccc(C)cc3)nccn2c1=O,-14.8,-17.92
COc1ccc(N(Cc2cccc(OC)c2)S(=O)(=O)c2ccc3nnc(C)n3c2)cc1,-9.05,0.15
Cc1cc2nn(CC(=O)NC3CCCCC3)c(=O)n2c(Nc2ccc(F)c(C)c2)n1,11.08,0.19
COc1ccc2[nH]cc(C(=O)CSc3nnc4c(=O)n(-c5ccc(F)cc5)ccn34)c2c1,14.61,-2.83
CCc1ccccc1Sc1nccn2c(=O)n(CC(=O)Nc3ccc(C)cc3)nc12,2.48,-9.52
Cc1ccc(NC(=O)CSc2nc3ccccc3n3c(C(C)C)nnc23)c(Cl)c1,-3.19,-0.25
Cc1ccc(NC(=O)CSc2nnc3c(=O)n(-c4ccc(C)c(C)c4)ccn23)c(Cl)c1,11.19,-1.65
CCc1nnc2ccc(S(=O)(=O)N(Cc3ccccc3)c3ccccc3)cn12,5.6,-2.89
O=C(Cn1nc2ccc(SCc3ccc(Cl)cc3)nn2c1=O)Nc1ccc(F)c(F)c1,-1.34,-2.62
COC(=O)c1ccc(NC(=O)CSc2nnc3ccc(C(=O)Nc4cccc(F)c4)cn23)cc1,19.46,-0.45
O=C(Cn1nc2c(SC3CCCCC3)nccn2c1=O)Nc1ccc(Br)cc1,7.56,-4.82

SMILES,Inhibition (Staphylococcus aureus) [%],Inhibition (Escherichia coli) [%]
CCc1nnc2ccc(S(=O)(=O)N(Cc3cccc(OC)c3)c3ccc(F)cc3)cn12,-0.44,-12.34
Cc1ccc(NC(=O)Cn2nc3c(Oc4ccccc4C)nccn3c2=O)cc1F,8.06,-0.85
Cc1ccc(NC(=O)CSc2nc3ccccc3n3c(C)nnc23)c(Br)c1,15.19,-2.51
Cc1ccc(S(=O)(=O)Nc2ccc3nnc(-c4ccccc4)n3n2)cc1C,8.79,-2.69
COc1ccccc1NC(=O)CSc1nnc2c(=O)n(-c3ccc(C)c(C)c3)ccn12,0.64,-7.52
O=c1c2nnc(SCc3ccccc3)n2ccn1-c1ccc(Br)cc1,12.69,-3.8
COC(=O)c1ccc(NC(=O)Cn2nc3ccc(Sc4ccc(C)cc4)nn3c2=O)cc1,10.91,-1.06
COc1ccc(-c2cc3c4nn(CC(=O)Nc5cc(OC)ccc5OC)c(=O)n4ccn3n2)cc1,5.8,4.02
COc1ccc(N2CCN(C(=O)Cn3nc4ccc(-c5ccccc5)nn4c3=O)CC2)cc1,15.35,1.42
Cc1cc2nn(CC(=O)Nc3ccc(F)cc3F)c(=O)n2c(Nc2ccc(F)c(C)c2)n1,5.82,-5.59
Cc1ccc(-c2nnc3c(=O)n(CC(=O)Nc4cc(C)cc(C)c4)c4ccccc4n23)cc1,10.86,0.18
Cc1nnc2c(=O)n(CC(=O)Nc3cccc(Cl)c3)c3ccccc3n12,13.08,5.41
O=C(CSc1nnc2c(=O)n(-c3ccccc3)ccn12)Nc1ccc(Br)cc1F,2.85,-9.92
O=C(Cn1nc2c3cc(F)ccc3ncn2c1=O)Nc1ccc2c(c1)OCO2,5.65,-3
COc1ccc(CNC(=O)Cn2nc3c(N4CCN(c5ccccc5)CC4)nccn3c2=O)cc1,21.01,2.9
Cc1[nH]c2ccccc2c1C(=O)CSc1nnc2c(=O)n(-c3ccc(F)c(F)c3)ccn12,13.1,-2.33
COc1ccc(-c2cc3c4nn(CC(=O)Nc5ccccc5OC)c(=O)n4ccn3n2)cc1,2.83,-1.9
Cc1ccc(NC(=O)c2ccc3nnc(SCC(=O)Nc4ccc(F)cc4)n3c2)cc1,14.37,5.45
CC(C)Cn1c(=O)c2sccc2n2c(=O)n(CC(=O)NC(C)C)nc12,-11.46,2.58
Cc1ccc(NC(=O)Cn2nc3ccc(SC(C)C)nn3c2=O)c(C)c1,-3.52,4.56
O=c1c2sccc2n2c(=O)n(Cc3ccc(F)cc3)nc2n1Cc1cccs1,13.21,-2.41
CCc1nnc2c(S(=O)(=O)N(Cc3cccc(F)c3)c3ccc(C)c(C)c3)cccn12,17.57,2.28
COc1ccc(-c2cc3c4nnc(SCC(=O)NCc5ccccc5Cl)n4ccn3n2)cc1,-4.22,-7.58
Cc1cccc(Cn2nc3n(CCc4ccccc4)c(=O)c4sccc4n3c2=O)c1,-3.57,-0.08

SMILES,Inhibition (Staphylococcus aureus) [%],Inhibition (Escherichia coli) [%]
COc1cc(OC)c(NC(=O)Cn2nc3c(Sc4ccc(C)cc4C)nccn3c2=O)cc1Cl,-8.98,-14.71
CCc1nnc2c(=O)n(CC(=O)Nc3cccc(C#N)c3)c3ccccc3n12,13.48,1.69
Cc1cccc(CN(c2ccc(Cl)cc2)S(=O)(=O)c2cccn3c(C)nnc23)c1,13.75,2.16
O=C(Cn1nc2ccc(-c3ccccc3)nn2c1=O)N1CCN(c2ccc(F)cc2)CC1,10.02,-0.36
O=C(Cn1nc2nc(Nc3ccc(F)cc3)ccn2c1=O)N1CCOCC1,9.39,-3.26
Cc1nnc2ccc(S(=O)(=O)N(Cc3cccc(F)c3)c3ccc(F)c(F)c3)cn12,0.15,-12.6
Cc1ccc(-c2ccc3nn(Cc4ccc(N5CCCC5=O)cc4)c(=O)n3n2)cc1,5.05,-5.45
O=C(CSc1nnc2c(=O)n(-c3ccc(Br)cc3)ccn12)Nc1cccc(Cl)c1,2.58,-6.43
Cc1ccc(NC(=O)CSc2nc3ccccc3n3c(C)nnc23)cc1C,-20.91,-12.4
Cc1nnc2c(S(=O)(=O)N(Cc3ccccc3)c3ccc(C(C)C)cc3)cccn12,6.07,-2.4
COc1ccc(-c2cc3c4nn(CC(=O)Nc5ccc(C)cc5C)c(=O)n4ccn3n2)cc1,1.83,2.27
COc1cccc(Oc2nccn3c(=O)n(CC(=O)Nc4ccc(OC)c(Cl)c4)nc23)c1,8.12,-5.35
Cc1ccc(-c2ccc3nn(CC(=O)Nc4ccc(C#N)cc4)c(=O)n3n2)cc1C,8.65,0.46
COc1cccc(-n2ccn3c(SCc4ccccc4Cl)nnc3c2=O)c1,8.33,-9.75
COC(=O)c1cccc(NC(=O)Cn2nc3c(N4CCC(C)CC4)nccn3c2=O)c1,-12.03,-9.95
Cc1cc(C)c(NC(=O)CSc2nnc3c4cc(-c5ccccc5)nn4ccn23)c(C)c1,6.45,-2.49
Cc1cc(C)cc(N(Cc2cc(C)ccc2C)S(=O)(=O)c2cccn3c(C)nnc23)c1,6.88,-2.32
Cc1ccc(NC(=O)Cn2nc3ccc(SC(C)(C)C)nn3c2=O)c(C)c1,13,-1.14
COC(=O)c1ccc(CN(c2cccc(C)c2)S(=O)(=O)c2cccn3c(C)nnc23)o1,5.77,-6.24
O=C(Cn1nc2c(N3CCOCC3)nccn2c1=O)Nc1ccccc1Br,17.91,6.7
COc1cccc(CNC(=O)CCc2nnc3ccc(-c4ccc(C)cc4)nn23)c1,16.4,-0.37
O=S(=O)(c1ccc2nncn2c1)N(Cc1cccc(F)c1)c1cc(F)cc(F)c1,0.07,-4.91
Cc1ccc(CNC(=O)Cn2nc3c(Oc4ccccc4C)nccn3c2=O)cc1,5.58,-1.39
